Assay outcomes as filed in PubChem BioAssay.
Many of the other results were omitted from the sample, so hits are more common in it than they were.
IMPase Li cell – IMPase inhibition in cells with lithium potentiation; CHO-M1 cells, IP1 TR-FRET (IP-One), carbachol + lithium; Potency, µM (doses to about 59.4 µM), most hits filed as inhibitors; hit rate 0.35% among 210,000; AID 1457;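 also: IP1 builds up when IMPase is blocked and the TR-FRET signal falls; nearly all actives have a fitted effect of over 50% in size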
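Test compounds were applied to CHO-M1 cells previously cultured for 16–30 h at 2000 per well. A small lithium amount accompanied them; after 30 min at 37C, IP1 was quantified by TR-FRET.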
ALOX12 inhib – inhibitors of human 12-lipoxygenase (ALOX12) | P18054 | purified 12-hLO, xylenol orange hydroperoxide absorbance | Potency, µM (doses to about 57.1 µM), usual class: inhibitors | hit rate 0.12% among 150,000; also: nearly all actives have a fitted effect of over 55% in size
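Hydroperoxide output read as Fe(III)-xylenol orange absorbance, 573-to-405 nm ratio, after 30 min reaction with 40 uM arachidonic acid. Enzyme: 150 nM purified human 12hLO, 15 min compound preincubation; 25 mM Hepes pH 7.0, room temperature.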
PNC inhibitor – blocks assembly of the perinucleolar compartment | PC3M PTB-GFP, PNC prevalence imaging, 16 h; hits give low values | hit rate 3.1% among 140,000 | AID 2417 | activity change (PNC), negative = inhibition, % at 10 µM;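 active = readout at or below -70, meaning at least 70% loss of cells showing the perinucleolar compartment, a nuclear body marking cancer cells; inconclusive = readout between -30 and a set limit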
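Read-out is percentage of cells bearing a perinucleolar compartment, from automated 20x imaging of fixed, Hoechst-stained PC3M PTB-GFP cells. Cells were seeded 4 h, then exposed 16 h to compound (23 nl of library stock) in duplicate plates.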
IMPase inh – membrane-permeable compound that blocks inositol monophosphatase. CHO-M1 cells, IP1 accumulation, HTRF TR-FRET ratio. P97697. 120,000 tested, under 10 active. AID 901. inhibition (IP1 accumulation), % at 46.1 µM; active = well fitted curve in the direction sought with a large enough effect in the signal ratio, not every such curve was filed as active; inconclusive = small, poorly fitted or top-dose-only effect, or a change in a side signal; inactive = no such curve, though single readings can be large or run the other way; the % refers to the signal ratio;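 also: cells stimulated with carbachol in lithium chloride buffer; higher means more IMPase inhibition seen as more IP1 and lower FRET ratio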
Target sequence (P97697 whole entry, looked up): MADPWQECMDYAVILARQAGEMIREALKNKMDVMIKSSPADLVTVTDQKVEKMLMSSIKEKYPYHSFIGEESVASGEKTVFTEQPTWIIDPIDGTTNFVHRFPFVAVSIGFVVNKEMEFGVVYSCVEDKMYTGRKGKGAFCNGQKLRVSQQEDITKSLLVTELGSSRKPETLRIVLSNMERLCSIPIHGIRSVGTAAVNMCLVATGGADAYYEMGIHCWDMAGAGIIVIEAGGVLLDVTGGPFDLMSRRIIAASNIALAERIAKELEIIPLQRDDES
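CHO-M1, 2000 cells/well, cultured 16–30 h; cpd up to 46 uM; carbachol (50 uM solution, stimulation buffer w/ 50 mM LiCl, pH 7.4), 30 min 37C; IP-One TR-FRET, 10 min RT; Ex 320/Em 665, 620; Hill-fit AC50.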
Numbers stand for hits; – = inactive; ? = inconclusive; · = no result given; [ ] = remark or other dose. Unless noted, calls follow the shape of the dose curve; as a rule, active = well fitted curve in the direction sought with a large enough effect; inconclusive = small, poorly fitted or top-dose-only effect, or another doubt; inactive = no such curve, though single readings can be large; an effect the other way counts as inactive or inconclusive.

SMILES | IMPase Li cell | ALOX12 inhib | PNC inhibitor | IMPase inh
O=C(COC(=O)C1(c2ccccc2F)CCCC1)Nc1ncc(C(F)(F)F)cc1Cl | – | – | -109 | ·
C=CCNc1sc(C(=O)c2cccs2)c(N)c1C#N | ? | – | -118.9 | –
Cn1c(=O)c2c(ncn2CCO)n(C)c1=O | – | – | · | –
NS(=O)(=O)c1ccc(CCNC(=O)c2cc(-c3ccccn3)nc3ccc(Br)cc23)cc1 | 11.2µM | · | · | ·
S=c1[nH]ncn2c1cc1oc3ccccc3c12 | 1.1µM | · | · | ·
CCCn1nnc(NC(=O)C(C)Oc2ccc(Cl)cc2Cl)n1 (stereo unspecified) | – | – | – | –
O=[N+]([O-])c1cc(/C=N/NC(=S)Nc2ccccc2Cl)ccc1Cl | – | · | · | ·
O=C(Cn1cc(C(F)(F)F)cc(Cl)c1=O)Nc1cccc(Cl)c1 | 10µM | – | ? | –
CCCC/C=C/C(NC(=O)c1ccccc1)c1ccccc1 (stereo unspecified) | – | – | · | ·
Fc1ccc(C(NCCc2ccc(Cl)cc2)c2nnc(-c3ccccc3Cl)o2)cc1 (stereo unspecified) | · | · | · | –
CCOC(=O)CSc1n[nH]c(NS(=O)(=O)c2ccccc2C(F)(F)F)n1 | – | · | · | ·
COc1ccccc1-n1c(SCC(=O)Nc2cccc3ccccc23)nc(O)cc1=O | – | – | – | –
O=[N+]([O-])c1ccc(/C=N/NS(=O)(=O)c2ccc(Cl)cc2)o1 | – | – | – | ·
COC(=O)c1ccc(C(=O)Nc2ccc3nc(-c4cccnc4)[nH]c3c2)cc1 | – | – | -83.1 | –
CCn1c(/C=C/N(C(C)=O)c2ccccc2)[n+](CCCS(=O)(=O)[O-])c2cc(Cl)c(Cl)cc21 | – | · | · | ·
CS(=O)(=O)c1ccc(-c2cn3cc(C(=O)O)ccc3n2)cc1 | – | · | · | ·
N=c1ccn2c(n1)O[C@@H]1[C@@H](O)[C@H](CO)O[C@H]12 | · | – | · | –
COc1ccc2c(c1)C(=O)[C@@H](O)[C@H](c1ccc(OC)c(Br)c1)O2 | – | – | -114.6 | ·
NC(=NCc1ccc(Cl)cc1Cl)NC(=O)c1nc(Cl)c(N)nc1N | – | · | · | ·
CC(Oc1cc(Cl)ccc1Cl)C(=O)N/N=C\c1ccnn1C (stereo unspecified) | – | – | -109 | ·
O=C(NCc1cccnc1)[C@@H]1[C@@H](C(=O)O)[C@H]2CC[C@@H]1O2 | – | –[11.4 µM] | · | ·
Cc1cc(C)nc(NS(=O)(=O)c2ccc(NC(=O)C3(c4ccccc4)CCCC3)cc2)n1 | · | – | -115 | –
C/C(=N\NC(=S)NCCc1ccccc1)c1ccc(C)cc1 | – | 14.1µM | – | –
COc1cccc(/C=N/Nc2nn3cnnc3c3ccccc23)c1 | – | – | -80 | –
COc1cc(NC(=O)c2cccc(COCC(F)(F)C(F)F)c2)cc(OC)c1OC | – | – | -100 | –
SMILES | IMPase Li cell | ALOX12 inhib | PNC inhibitor | IMPase inh
Cc1ccc(-c2cc(C(=O)N/N=C/c3c(C)nn(-c4ccccc4)c3C)[nH]n2)cc1 | – | – | -91.9 | –[1.84 µM]
CCc1ccc(-c2nc(NC(=O)c3ccc(OCC(=O)Nc4ccc(F)cc4)c(OC)c3)sc2C)cc1 | 7.9µM | – | ? | ?
CC(C)(C)C(=O)NC1CCN(S(C)(=O)=O)CC1 | – | – | -100 | –
CCc1ccc(S(=O)(=O)c2nnn3c2nc(NCCNC(C)=O)c2ccccc23)cc1 | – | · | · | ·
Cc1cccc(NC(=O)CSc2nc(-c3ccccc3)c(C#N)c(=O)[nH]2)c1C | 10µM | – | – | ?
CC(=O)c1cccc(N(C(=O)CNC(=O)c2ccco2)C(C(=O)NCc2ccco2)c2ccccc2)c1 (stereo unspecified) | – | · | · | ·
CCc1cc2c(=O)[nH]c(Cc3ccccc3)nc2s1 | – | – | -107.5 | –
O=C(Nc1nc2nccc(-c3ccccc3)n2n1)c1ccc(F)cc1 | 10µM | – | ? | ·
O=C(O)C1CC(=O)N(c2ccc(OCc3c(F)cccc3Cl)cc2)C1 (stereo unspecified) | – | – | -108 | –
Oc1ccc(-c2nc3ncccn3c2Nc2ccc3c(c2)OCO3)cc1 | – | – | ? | –
COc1ccc(-n2nnnc2-c2cccc(OC)c2)cc1 | – | – | -83 | –
Cc1cccc(-c2nnc(-c3ccc(N)cc3)o2)c1 | 13µM | – | – | –
CCc1nc(SCC(=O)Nc2c(C)nn(C)c2C)c2cnn(-c3ccccc3)c2n1 | – | – | – | –
CN1CCN(c2ccnc(-c3ccoc3)n2)CC1 | – | · | · | ·
COc1ccc(-n2nc(C(=O)NCc3ccco3)c3ccccc3c2=O)cc1 | ? | – | -84 | –
Cc1nc2sccn2c1P(c1c(C)nc2sccn12)c1c(C)nc2sccn12 | – | ? | -80.4 | –
CCOC(=O)CCNCC1COc2ccccc2O1 (stereo unspecified) | – | – | -92.5 | –[1.84 µM]
Cc1cccc(Nc2nc(-c3cccs3)cs2)n1 | – | 17.8µM | -105.2 | –
Nc1nc(N)nc(CC(=O)O)n1 | – | –[11.4 µM] | · | ·
C=CCc1cccc2cc(C(=O)Nc3ccc(S(=O)(=O)Nc4nnc(CC)s4)cc3)c(=O)oc12 | – | – | – | –
COc1ccccc1CN(Cc1nc2ccccc2c(=O)[nH]1)C(=O)Nc1ccccc1C | – | – | -114.9 | –
CC1(C)CC(=O)C(C=NCCN2CCOCC2)=C(O)C1 | – | – | -96 | –
Cn1c(SCC(=O)N2CCc3ccccc3C2)nnc1-c1ccncc1 | – | – | ? | ·
COc1ccc(NC(=O)c2ccc(COCC(F)(F)C(F)F)cc2)cc1OC | – | – | ? | –
COc1cc2cc3c4c(cc(OC)c(OC)c4c2cc1OC)CCN3C | – | ? | · | –
SMILES | IMPase Li cell | ALOX12 inhib | PNC inhibitor | IMPase inh
CC(C)=CCCC(C)NC(=O)NC1CCCCC1 (stereo unspecified) | – | – | – | –
Cc1ccc(S(=O)(=O)c2nc(-c3ccccc3F)oc2N2CCCCC2)cc1 | · | · | · | –
COc1ccc(CCNS(=O)(=O)c2cccs2)cc1 | – | – | – | –
O=c1cnc2cncnc2n1Cc1ccc(F)cc1 | – | · | · | ·
O=C(COC(=O)CCCN1C(=O)c2ccccc2C1=O)Nc1ncc(Cl)cc1Cl | – | – | -100 | –
c1ccc2nc(-c3nc4ccccc4o3)ccc2c1 | – | – | -107 | –
CC(C)(C)c1ccc(C(=O)NC(=S)NCC2CCCO2)cc1 (stereo unspecified) | · | ? | – | –
C[C@H](N)CCCP(=O)(O)O | – | · | · | ·
COc1ccc(C(=O)NC(=S)Nc2ccc(N3CCOCC3)c(Cl)c2)cc1[N+](=O)[O-] | – | ? | -100.0 | ·
CC/C(=C(/c1ccccc1)c1ccc(OCCN(C)C)cc1)c1ccccc1 | – | –[0.00818 µM] | · | ·
O[C@@H](c1cc(-c2ccccc2)nc2c1ccc1ccccc12)C1CCCCN1 (stereo partly specified) | – | · | · | ·
